Assay results: PubChem BioAssay (NCI)
This is part of a sample that, as a whole, favours compounds with a hit. Of some 79,000 tested, about 15% had one in any assay. Cut-off read from the data, not from the text of the source: active = growth inhibition above about 70%; inactive = the rest.

Legend:
[1] = NCI Yeast Anticancer Drug Screen. Data for the rad50 strain (AID 155);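 note: 0% = growth of vehicle-only cultures of the same strain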; conditions: S. cerevisiae rad50 strain growth inhibition; at 50.0 µM; active compounds read high
In short: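 Compounds were tested on a yeast strain with an engineered DNA damage repair alteration; the reported value is growth inhibition normalised to vehicle treatment.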

[2] = NCI Yeast Anticancer Drug Screen. Data for the mec2-1 strain (AID 157); conditions: S. cerevisiae mec2-1 strain, at 50.0 µM, active compounds read high
In short: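 Compounds were applied to mec2-1 yeast cells. Their growth was then compared with that of vehicle-treated cultures to give growth inhibition.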

[3] = NCI Yeast Anticancer Drug Screen. Data for the sgs1 mgt1 strain (AID 161);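 note: 0% = growth of cultures given vehicle only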; conditions: S. cerevisiae sgs1 mgt1 strain, at 50.0 µM, active compounds read high
In short: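 Yeast cells carrying a defined DNA-repair defect were exposed to test compounds. Growth inhibition was measured relative to vehicle-treated controls.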

[4] = NCI Yeast Anticancer Drug Screen. Data for the cln2 rad14 strain (AID 165);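 note: 0% = growth equal to vehicle treated cultures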; conditions: S. cerevisiae cln2 rad14 strain, at 50.0 µM, active compounds read high
In short: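 Strain: cln2 rad14 yeast, altered in cell cycle control and DNA damage repair. Read-out: growth inhibition vs vehicle.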

[5] = NCI Yeast Anticancer Drug Screen. Data for the bub3 strain (AID 167); conditions: S. cerevisiae bub3 mutant strain, at 50.0 µM, active compounds read high
In short: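 Growth of a checkpoint-deficient yeast mutant is measured after compound exposure. Values represent inhibition relative to vehicle.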

[6] = NCI Yeast Anticancer Drug Screen. Data for the mlh1 rad18 strain (AID 175); conditions: S. cerevisiae mlh1 rad18 strain growth inhibition; at 50.0 µM; active compounds read high
In short: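 A repair-deficient yeast strain is exposed to test compound, and growth is scored relative to vehicle-treated controls.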

Measured: growth inhibition

O=C(Nc1cc(C(F)(F)F)ccc1Cl)c1ccc(Cl)cc1Cl
inactive: [1] 8.2% | [2] 11.2% | [3] 1.7% | [4] -0.75% | [5] 9.9% | [6] 13.7%

C#CCn1cnc2c1c(=O)n(C)c(=O)n2C
inactive: [1] 10.2% | [2] -12.7% | [3] -7.35% | [4] -0.8% | [5] -11.7% | [6] -10.7%

CC(C)OC(=O)/C=C/C(=O)OC(C)C (tested in a mixture with another compound)
inactive: [1] -13.1% | [2] -6.9% | [3] -13.6% | [4] -20.4% | [5] -13.8% | [6] -23.1%

Cn1cnc([N+](=O)[O-])c1SCC(=O)O
inactive: [1] -36.4% | [2] -0.6% | [3] -29.5% | [4] -22.9% | [5] -17.9% | [6] -3.7%

O=C(NCCN1CCCC1)Nc1ccccc1Cl
inactive: [1] 4.6% | [2] 27.2% | [3] -0.8% | [4] -10.1% | [5] 34.1% | [6] 0.15%

CCc1nnc(CC)n1NC(=O)Nc1ccc(C)cc1
inactive: [1] -5.1% | [2] -14.5% | [3] -3.75% | [4] 7.05% | [5] -7.65% | [6] 1.25%

O=C(CP(c1ccccc1)c1ccccc1)c1cccc(C(=O)CP(c2ccccc2)c2ccccc2)c1
inactive: [1] -4.3% | [2] -22.1% | [3] -5.05% | [4] -8.6% | [5] -14.3% | [6] -19.4%

CCCCCOC(=O)CC(c1ccccc1)N1CCCCC1 (stereo not given)
inactive: [1] 32.5% | [2] -6.65% | [3] 19.1% | [4] -23% | [5] 23.3% | [6] 6.4%

CNC(=S)/C(C(C)=O)=C(\C)Nc1ccccc1
inactive: [1] -0.95% | [2] -5.55% | [3] -8.05% | [4] -32.1% | [5] -14.6% | [6] 15.2%

Cc1nc[nH]c1[N+](=O)[O-]
inactive: [1] -6.6% | [2] -11% | [3] -10% | [4] 2.2% | [5] -0.85% | [6] -12.7%

CCCCOB1OC(c2ccccc2)(c2ccccc2)c2ccccc2C(c2ccccc2)(c2ccccc2)O1
inactive: [1] 31.1% | [2] 3.65% | [3] 27.2% | [4] 3.85% | [5] -2.1% | [6] 22.6%

O=C(Nc1nc2ccccc2n1Cc1ccc(Cl)cc1)C(=O)NC12CC3CC(CC(C3)C1)C2
inactive: [1] -9% | [2] -24.5% | [3] 1% | [4] -0.6% | [5] 6.8% | [6] -8.6%

Cc1ccc(C)n1N(c1ccccc1)c1ccccc1
inactive: [1] -13.6% | [2] 7.1% | [3] 2.65% | [4] -36.4% | [5] 21.6% | [6] 9.1%

CCOC(=O)OCCOCCOC(=O)OCC
inactive: [1] -2.25% | [2] -14.2% | [3] -30.8% | [4] 19.2% | [5] -2.65% | [6] 25.8%

O=C(O)/C(=C\c1ccccc1[N+](=O)[O-])c1ccc(Cl)cc1
inactive: [1] -0.2% | [2] -14.1% | [3] -2.3% | [4] -46.8% | [5] -8.95% | [6] -1.8%

CC(O)CN1CCN(CCN(CC(C)O)CC(C)O)CC1 (stereo not given)
inactive: [1] -16.1% | [2] -24.2% | [3] -3.7% | [4] -2% | [5] -9.4% | [6] -19.6%

COc1ccc(C(=O)N2CCCCC2)cc1
inactive: [1] -31.1% | [2] -15.8% | [3] -3.8% | [4] -26.6% | [5] -0.9% | [6] -12.2%

CN1CCCC2C3=CC=C4CC(O)CCC4(C)C3CCC21C (stereo not given)
inactive: [1] 60.4% | [2] 21.5% | [3] 34.9% | [4] 14.5% | [5] 23.9% | [6] 35.5%

Cc1ccc(C)c(NC(=O)NC(C)C)c1
inactive: [1] -0.6% | [2] 0.5% | [3] 5.45% | [4] -25.6% | [5] -5.3% | [6] -0.35%

C#CCN(Cc1ccc2nc(-c3ccccc3)c(N)nc2c1)c1cc(OC)c(OC)c(OC)c1
inactive: [1] -0.75% | [2] 5.25% | [3] 31.8% | [4] 16.1% | [5] 14.7% | [6] 30.1%
